The results in this text go back to article PMC4336329 (PLoS ONE, 2015).

SMILES strings stand for the structures. Out of some 310,000 compounds screened, about 2,200 (0.71%) showed an effect of 50% or more. Effects have a minus sign here. Shown is part of a subset that was picked to be rich in strong results.

In the test the target is human ether-à-go-go-related gene (hERG) potassium channel (human, UniProt Q12809). As to the kind of experiment: primary screen, population patch clamp on CHO cells stably expressing hERG; higher = less effect of the substance.
human ether-à-go-go-related gene (hERG) potassium channel, sequence (Q12809 whole entry, looked up): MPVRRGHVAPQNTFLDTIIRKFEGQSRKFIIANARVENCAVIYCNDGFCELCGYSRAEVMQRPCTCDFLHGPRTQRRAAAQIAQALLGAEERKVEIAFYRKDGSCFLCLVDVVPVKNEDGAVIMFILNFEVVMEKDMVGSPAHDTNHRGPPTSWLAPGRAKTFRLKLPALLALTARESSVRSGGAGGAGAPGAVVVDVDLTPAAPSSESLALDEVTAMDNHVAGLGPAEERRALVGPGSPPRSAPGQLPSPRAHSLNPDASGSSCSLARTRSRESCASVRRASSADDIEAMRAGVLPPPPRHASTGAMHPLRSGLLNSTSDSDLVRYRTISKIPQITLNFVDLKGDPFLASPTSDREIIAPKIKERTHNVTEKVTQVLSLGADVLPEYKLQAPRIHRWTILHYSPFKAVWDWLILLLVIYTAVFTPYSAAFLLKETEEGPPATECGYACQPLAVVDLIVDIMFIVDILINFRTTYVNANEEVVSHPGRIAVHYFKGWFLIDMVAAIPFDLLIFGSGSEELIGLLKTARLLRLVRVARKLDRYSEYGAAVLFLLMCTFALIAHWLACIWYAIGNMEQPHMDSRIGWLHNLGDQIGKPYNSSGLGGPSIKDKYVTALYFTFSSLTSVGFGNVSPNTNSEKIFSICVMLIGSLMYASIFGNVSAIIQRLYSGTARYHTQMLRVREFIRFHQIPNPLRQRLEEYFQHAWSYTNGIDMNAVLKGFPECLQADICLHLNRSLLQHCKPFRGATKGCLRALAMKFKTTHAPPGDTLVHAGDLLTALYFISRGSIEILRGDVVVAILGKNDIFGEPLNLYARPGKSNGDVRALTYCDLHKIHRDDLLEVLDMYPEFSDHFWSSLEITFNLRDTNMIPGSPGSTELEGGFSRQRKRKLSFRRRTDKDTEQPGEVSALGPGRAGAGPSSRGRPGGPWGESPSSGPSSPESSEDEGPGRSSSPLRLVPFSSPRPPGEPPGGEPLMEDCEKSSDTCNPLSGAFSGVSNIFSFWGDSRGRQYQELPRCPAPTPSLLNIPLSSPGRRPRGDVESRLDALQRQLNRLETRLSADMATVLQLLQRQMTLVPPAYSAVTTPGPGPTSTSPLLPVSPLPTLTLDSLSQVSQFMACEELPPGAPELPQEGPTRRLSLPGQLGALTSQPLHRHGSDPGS
Take `O=C(O)c1cncc(Br)c1`: the “hERG current change (%, negative = inhibition) at 1uM” value is reported as 8.7%.
For `COc1ccc(CC(=O)N2CCC(n3nccc3NC(=O)C3CC3)CC2)cc1`, the “hERG current change (%, negative = inhibition) at 1uM” value is 13.3%.
`COc1ccccc1NC(=O)CN1CCN(CC(=O)Nc2ccc3c(c2)OCCO3)CC1`: the “hERG current change (%, negative = inhibition) at 1uM” value is recorded as -10.6%.
For `O=C(CN1CCN(Cc2ccc3c(c2)OCO3)CC1)Nc1ccc(N2CCOCC2)cc1`, the “hERG current change (%, negative = inhibition) at 1uM” value was determined as 8.8%.
Turning to `Cc1cc(C)c2cc(C#N)c(SCC(=O)NCC3CCCO3)nc2c1` (stereo not drawn), the “hERG current change (%, negative = inhibition) at 1uM” value amounted to -2.04%.
Take `CC(C)(C)CN1CCC(n2nccc2NC(=O)c2ccccc2Cl)CC1`: the “hERG current change (%, negative = inhibition) at 1uM” value is given as 4.68%.
In the case of `Cc1cccc(NC(=S)NCCN(C2CCCCC2)C2CCCC2)c1`, the “hERG current change (%, negative = inhibition) at 1uM” value was found to be -1.59%.
Regarding `CCOc1ccccc1OCCN1CCC(Cc2ccccc2)CC1.O=C(O)C(=O)O`, the “hERG current change (%, negative = inhibition) at 1uM” value is listed as -53.7%.
With `O=[N+]([O-])c1ccc(C(O)CN2CCN(c3ccccc3)CC2)cc1` (stereo not drawn), the “hERG current change (%, negative = inhibition) at 1uM” value came out at -2.31%.
Take `O=C(/C=C/c1cccc(F)c1)N1CCN(c2ccccn2)CC1`: the “hERG current change (%, negative = inhibition) at 1uM” value was -68.4%.
On to `CC(C)Oc1ccc(N2CC(C(=O)Nc3ccc(N4CCOCC4)cc3)CC2=O)cc1` (stereo not drawn), for which the “hERG current change (%, negative = inhibition) at 1uM” value was 24.6%.
Consider `COc1ccc(N(CC(O)CN2CCOCC2)S(=O)(=O)c2ccc(C)cc2)cc1` (stereo not drawn), for which the “hERG current change (%, negative = inhibition) at 1uM” value is given as -6.48%.
Turning to `COc1ccc(CNC(=O)CCC(=O)N2CC(C)Oc3ccccc32)cc1` (stereo not drawn), the “hERG current change (%, negative = inhibition) at 1uM” value is on record as -0.874%.
Turning to `O=C(NCCN1CCN(c2ccc([N+](=O)[O-])cc2)CC1)NCc1ccccc1`, the “hERG current change (%, negative = inhibition) at 1uM” value is given as -20.2%.
As for `COCCNC(=O)c1ccccc1NC(=O)c1ccc(OC)c(OC)c1`, the “hERG current change (%, negative = inhibition) at 1uM” value was determined as 4.05%.
Under `COc1ccc(N2CCN(CCCNC(=O)c3ccc(CS(=O)(=O)c4ccc(Cl)cc4)o3)CC2)cc1` stands -71.2%; under `CCCCCCCCCCOC(=O)Cn1c(COc2cccc(C)c2)[n+](C)c2ccccc21.[Cl-]`, -43.9%; under `Cc1nonc1OCCNc1ccc([N+](=O)[O-])cc1`, -17.1%.
`Cc1cccc(C)c1NC(=O)NC1(C(=O)NCc2ccncc2)CCCCC1`: the “hERG current change (%, negative = inhibition) at 1uM” value is 12.6%.
Under `COc1ccc(F)cc1CN1CCN(CC(=O)Nc2ccccc2C(=O)NC2CC2)CC1` stands -88.8%; under `COc1cccc(COC(=O)C2CCN(S(=O)(=O)c3ccc(Cl)cc3)CC2)c1OC`, 5.7%; under `CC1=NN(c2ccc(C(=O)O)cc2)C(=O)/C1=C/c1ccc(-c2ccccc2F)o1`, 15.2%.
As for `c1cnc2ccc(C(c3nnnn3C3CCCCC3)N3CCN4CCCC4C3)cc2c1` (stereo not drawn), the figure is -96.9%.
Under `CCOC(=O)C1(Cc2ccc(Cl)cc2)CCN(C(C)CCn2cccn2)CC1` (stereo not drawn) stands -87.1%.
For `COc1ccc(/C=N/Nc2ccccc2C(=O)O)cc1Cn1cc([N+](=O)[O-])cn1`, the “hERG current change (%, negative = inhibition) at 1uM” value is listed as 6.26%.
As for `COc1ccc(NC(=O)c2cccc(S(=O)(=O)N3CCCC3)c2)cc1OC`, the figure is 2.14%; as for `O=C(NCc1n[nH]c(=S)n1-c1cccc(Cl)c1)c1cccs1`, 9.04%; as for `c1coc(CNc2c3c(nc4ccccc24)CCC3)c1`, -82%.
`CCOC(=O)c1oc2cc(OCC(N)=O)ccc2c(=O)c1-c1ccc(OC)c(OC)c1`: the “hERG current change (%, negative = inhibition) at 1uM” value came out at 15.2%.
As to `Cc1nc2cc(C(F)(F)F)ccc2n1C1CCN(Cc2nnnn2Cc2cccs2)CC1`, the “hERG current change (%, negative = inhibition) at 1uM” value is listed as -2.78%.
For the molecule `O=C(c1ccccc1)c1ccc(OCC(O)CN2CCN(S(=O)(=O)N3CCCCC3)CC2)cc1` (stereo not drawn), the “hERG current change (%, negative = inhibition) at 1uM” value is on record as -12.6%.
Consider `CCC(CC)C(=O)c1c[nH]c(C(=O)NCc2ccccn2)c1`, for which the “hERG current change (%, negative = inhibition) at 1uM” value was 8.96%.
Take `CCc1c(C)c2c(C)[nH]nc2oc1=O`: the “hERG current change (%, negative = inhibition) at 1uM” value is given as 10.5%.
For the molecule `O=C1NC(C(F)(F)F)(C(F)(F)F)N=C2SC=CN12`, the “hERG current change (%, negative = inhibition) at 1uM” value is listed as 1.69%.
In the case of `COc1ccc(CCNCC(O)COc2ccc(Cl)cc2)cc1OC.Cl` (stereo not drawn), the “hERG current change (%, negative = inhibition) at 1uM” value is recorded as -56%.
On to `COc1ccc(CCNc2nc(-c3cccnc3)cs2)cc1OC`, for which the “hERG current change (%, negative = inhibition) at 1uM” value is 23.6%.
For `CN1CCN(c2ccccc2NC(=O)c2ccc(-c3cccc([N+](=O)[O-])c3)o2)CC1`, the “hERG current change (%, negative = inhibition) at 1uM” value was -0.213%.
With `CN1C(=O)CSc2ccc(NC(=O)Nc3ccccn3)cc21`, the “hERG current change (%, negative = inhibition) at 1uM” value worked out at 8.01%.
In the case of `CCN1CCN(c2c(Cl)cccc2NC(=O)c2ccc([N+](=O)[O-])o2)CC1`, the “hERG current change (%, negative = inhibition) at 1uM” value is -77%.
`CCOc1ccc(-c2cc(C(=O)O)c3ccccc3n2)cc1`: the “hERG current change (%, negative = inhibition) at 1uM” value is reported as 7.66%.
In the case of `COc1cc(NS(C)(=O)=O)ccc1Nc1c2ccccc2nc2ccccc12.Cl`, the “hERG current change (%, negative = inhibition) at 1uM” value is listed as -59.7%.
`CCOC(=O)C1CCN(CC(=O)c2ccc(O)c(C)c2O)CC1`: the “hERG current change (%, negative = inhibition) at 1uM” value is on record as 12.3%.
Under `COc1ccc(C(=O)N/N=C/c2ccc(OC)c(CN3CCc4cc(OC)c(OC)cc4C3C)c2)cc1` (stereo not drawn) stands -85.1%; under `CN(C(=O)c1ccc(S(=O)(=O)N2CCCCC2)cc1)C1CCS(=O)(=O)C1` (stereo not drawn), -3.22%; under `Cc1cc(=O)[nH]c2ccc(S(=O)(=O)NC3CCCCC3)cc12`, 7.42%.
As for `Cn1c(N2CCN(S(=O)(=O)c3ccc(Cl)cc3)CC2)nc2ccccc21`, the figure is -23.2%; as for `COc1ccc(CCn2c(=N)c(C(=O)NCC3CCCO3)cc3c(=O)n4cccc(C)c4nc32)cc1` (stereo not drawn), -88.1%; as for `Cc1cnc(C(=O)NNC(=O)c2ccc(Br)cc2)cn1`, 2.55%.
Under `Cn1cnnc1SCC(=O)NCc1cccc(C(F)(F)F)c1` stands 24.1%.
`COc1ccc(C(=O)N/C(=C\c2ccccc2)C(=O)NC(CC(C)C)C(=O)O)cc1` (stereo not drawn): the “hERG current change (%, negative = inhibition) at 1uM” value was 21.4%.
Under `CCN(c1cccc(C)c1)S(=O)(=O)c1ccc(-c2ccc(=O)[nH]n2)o1` stands 12.8%.
Under `Cc1c(C(=O)Nc2cccc([N+](=O)[O-])c2)sc2ncn(CC(=O)N3CCOCC3)c(=O)c12` stands 14.1%.
Under `COc1cccc(CN2CCN(Cc3[nH]c4ccccc4c3C)CC2CCO)c1` (stereo not drawn) stands -11.2%; under `COc1ccccc1OCC(=O)N1CCC2(CC1)CC(=O)c1ccccc1O2`, -4.96%.
Regarding `Cn1c(SCC(=O)Nc2ccc(F)cc2)nnc1-c1cccnc1`, the “hERG current change (%, negative = inhibition) at 1uM” value is reported as -2.78%.
`CCCCCC(=O)Nc1cc(N(C)C)nc2ccccc12`: the “hERG current change (%, negative = inhibition) at 1uM” value is given as -77.9%.
With `Cc1ccc(NC(=O)CN(C)C(=O)Cn2c(=O)oc3ccccc32)cc1`, the “hERG current change (%, negative = inhibition) at 1uM” value worked out at 7.84%.
In the case of `CC1CC(c2ccccc2)n2nc(NC(=O)CCc3ccccc3)nc2N1` (stereo not drawn), the “hERG current change (%, negative = inhibition) at 1uM” value was -1.41%.
`O=C(O)C(Cc1c[nH]c2ccccc12)NS(=O)(=O)c1ccc(Cl)c(C(F)(F)F)c1` (stereo not drawn): the “hERG current change (%, negative = inhibition) at 1uM” value is listed as 7.86%.
Take `O=C(OCc1ccc2c(c1)OCO2)c1ccc(S(=O)(=O)N2CCCC2)cc1`: the “hERG current change (%, negative = inhibition) at 1uM” value stood at 3.44%.
As for `CCN(C(=O)CSc1n[nH]c(-c2cccs2)n1)C1CCS(=O)(=O)C1` (stereo not drawn), the “hERG current change (%, negative = inhibition) at 1uM” value is 11.8%.
As for `Cl.Clc1ccc(OCCCCN2CCc3ccccc3C2)cc1`, the “hERG current change (%, negative = inhibition) at 1uM” value is on record as -8.64%.
Under `CC(Oc1ccc(Br)cc1)C(=O)NC1CCN(Cc2ccccc2)CC1` (stereo not drawn) stands -59.6%.
